# Results published in the supplement of paper PMC7411054.
# Counter-ions that a name gives are not always drawn.
# Key:
# Conditions in all cases: treatment time: 24 h
# A549-ACTB-RAB5A [1] = assay: phenotypically active (imaging signature differs from DMSO and reproducible) at any of 0.3-9 uM (binary (1 = active, 0 = inactive)); higher = active
# Outline: (§1)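 Fifteen reporter lines derived from A549, HepG2 and WPMY1 cells by gene editing, carrying BFP for segmentation plus GFP and RFP/FusionRed markers, were exposed to 0.3, 1, 3 or 9 µM for 24 h in four wells each and imaged live. Live-cell features from each well were normalised to solvent control wells. A well set counted as deviating when ≥3 of 4 wells lay beyond the 95th percentile of control Euclidean distances, and as reproducible when the median replicate Pearson correlation exceeded the 95th percentile of non-replicates. Phenotypic activity was assigned only when both criteria were met.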
# A549-CANX-COX4 [2] = assay: as above
# Outline: as §1
# A549-GM130-SQSTM1 [3] = assay: as above
# Outline: as §1
# A549-TP53BP1-CLTA [4] = assay: as above
# Outline: as §1
# A549-TUBA1B-RELA [5] = assay: as above
# Outline: as §1
# HepG2-ACTB-RAB5A = assay: as above
# Outline: as §1
# HepG2-CANX-COX4 = assay: as above
# Outline: as §1
# HepG2-GM130-SQSTM1 = assay: as above
# Outline: as §1
# HepG2-TP53BP1-CLTA = assay: as above
# Outline: as §1
# HepG2-TUBA1B-RELA = assay: as above
# Outline: as §1
# WPMY1-ACTB-RAB5A = assay: as above
# Outline: as §1
# WPMY1-CANX-COX4 = assay: as above
# Outline: as §1
# WPMY1-GM130-SQSTM1 = assay: as above
# Outline: as §1
# WPMY1-TP53BP1-CLTA = assay: as above
# Outline: as §1
# WPMY1-TUBA1B-RELA = assay: as above
# Outline: as §1
# A549-ACTB-RAB5A [6] = assay: lowest phenotypically active concentration; higher = less potent
# Outline: as §1
# A549-CANX-COX4 [7] = assay: as above
# Outline: as §1
# A549-GM130-SQSTM1 [8] = assay: as above
# Outline: as §1
# A549-TP53BP1-CLTA [9] = assay: as above
# Outline: as §1
# A549-TUBA1B-RELA [10] = assay: as above
# Outline: as §1
Compound,phenotypically active (A549-ACTB-RAB5A [1]),phenotypically active (A549-CANX-COX4 [2]),phenotypically active (A549-GM130-SQSTM1 [3]),phenotypically active (A549-TP53BP1-CLTA [4]),phenotypically active (A549-TUBA1B-RELA [5]),phenotypically active (HepG2-ACTB-RAB5A),phenotypically active (HepG2-CANX-COX4),phenotypically active (HepG2-GM130-SQSTM1),phenotypically active (HepG2-TP53BP1-CLTA),phenotypically active (HepG2-TUBA1B-RELA),phenotypically active (WPMY1-ACTB-RAB5A),phenotypically active (WPMY1-CANX-COX4),phenotypically active (WPMY1-GM130-SQSTM1),phenotypically active (WPMY1-TP53BP1-CLTA),phenotypically active (WPMY1-TUBA1B-RELA),lowest phenotypically active concentration (A549-ACTB-RAB5A [6]) [µM],lowest phenotypically active concentration (A549-CANX-COX4 [7]) [µM],lowest phenotypically active concentration (A549-GM130-SQSTM1 [8]) [µM],lowest phenotypically active concentration (A549-TP53BP1-CLTA [9]) [µM],lowest phenotypically active concentration (A549-TUBA1B-RELA [10]) [µM]
COCc1nc2c([nH]1)c(=O)n(C)c(=O)n2CC(C)C,0 (inactive),0 (inactive),0 (inactive),0 (inactive),0 (inactive),0 (inactive),0 (inactive),0 (inactive),0 (inactive),0 (inactive),0 (inactive),0 (inactive),0 (inactive),0 (inactive),0 (inactive),,,,,
N#Cc1ccc(C(c2ccc(C#N)cc2)n2cncn2)cc1 [Letrozole],0 (inactive),0 (inactive),0 (inactive),0 (inactive),0 (inactive),0 (inactive),0 (inactive),0 (inactive),0 (inactive),0 (inactive),0 (inactive),0 (inactive),0 (inactive),0 (inactive),0 (inactive),,,,,
COc1ccc2c(c1OC)C(=O)O[C@@H]2[C@H]1c2c(cc3c(c2OC)OCO3)CCN1C [Noscapine hydrochloride],0 (inactive),0 (inactive),0 (inactive),0 (inactive),0 (inactive),0 (inactive),0 (inactive),0 (inactive),0 (inactive),0 (inactive),0 (inactive),0 (inactive),0 (inactive),0 (inactive),0 (inactive),,,,,
COc1cc(C=O)c([N+](=O)[O-])cc1OC,0 (inactive),0 (inactive),0 (inactive),0 (inactive),0 (inactive),0 (inactive),0 (inactive),0 (inactive),0 (inactive),0 (inactive),0 (inactive),0 (inactive),0 (inactive),0 (inactive),0 (inactive),,,,,
Cc1nc(=O)c2c([nH]1)CCSC2,0 (inactive),0 (inactive),0 (inactive),0 (inactive),0 (inactive),0 (inactive),0 (inactive),0 (inactive),0 (inactive),0 (inactive),0 (inactive),0 (inactive),0 (inactive),0 (inactive),0 (inactive),,,,,
Cc1ccnn1-c1ccc(C(=O)N2CCN(S(=O)(=O)c3ccc(Cl)c(C(F)(F)F)c3)CC2)cc1,0 (inactive),0 (inactive),0 (inactive),0 (inactive),0 (inactive),0 (inactive),0 (inactive),0 (inactive),0 (inactive),0 (inactive),0 (inactive),0 (inactive),0 (inactive),0 (inactive),0 (inactive),,,,,
O=C(NCC1CCCCN1)c1cc(OCC(F)(F)F)ccc1OCC(F)(F)F (centres undefined) [flecainide],0 (inactive),0 (inactive),0 (inactive),0 (inactive),0 (inactive),0 (inactive),0 (inactive),0 (inactive),0 (inactive),0 (inactive),0 (inactive),0 (inactive),0 (inactive),0 (inactive),0 (inactive),,,,,
COc1cc(C[C@H]2C(=O)OC[C@@H]2Cc2ccc(OC)c(OC)c2)ccc1O [Arctigenin],1 (active),1 (active),1 (active),1 (active),1 (active),1 (active),1 (active),1 (active),1 (active),1 (active),0 (inactive),0 (inactive),0 (inactive),0 (inactive),0 (inactive),3,3,3,3,9
CCc1c(C)[nH]c2c1C(=O)C(CN1CCOCC1)CC2 (centres undefined) [molindone],0 (inactive),0 (inactive),0 (inactive),0 (inactive),0 (inactive),0 (inactive),0 (inactive),0 (inactive),0 (inactive),0 (inactive),0 (inactive),0 (inactive),0 (inactive),0 (inactive),0 (inactive),,,,,
C=CCc1ccc(O)c(-c2ccc(O)c(CC=C)c2)c1 [Honokiol],1 (active),0 (inactive),0 (inactive),0 (inactive),0 (inactive),0 (inactive),0 (inactive),0 (inactive),0 (inactive),0 (inactive),0 (inactive),0 (inactive),0 (inactive),0 (inactive),0 (inactive),9,,,,
CN(C)C(=N)NC(=N)N [Metformin hydrochloride],0 (inactive),0 (inactive),0 (inactive),0 (inactive),0 (inactive),0 (inactive),0 (inactive),0 (inactive),0 (inactive),0 (inactive),0 (inactive),0 (inactive),0 (inactive),0 (inactive),0 (inactive),,,,,
CC(=O)OCC(=O)[C@@]12OC3(CCCC3)O[C@@H]1C[C@H]1[C@@H]3CCC4=CC(=O)C=C[C@]4(C)[C@@]3(F)[C@@H](O)C[C@@]12C [amcinonide],1 (active),1 (active),1 (active),1 (active),1 (active),0 (inactive),0 (inactive),0 (inactive),0 (inactive),0 (inactive),0 (inactive),0 (inactive),0 (inactive),0 (inactive),0 (inactive),≤ 0.3,≤ 0.3,≤ 0.3,≤ 0.3,≤ 0.3
C[C@@H]1O[C@@H](OC[C@H]2O[C@@H](Oc3c(-c4ccc(O)c(O)c4)oc4cc(O)cc(O)c4c3=O)[C@H](O)[C@@H](O)[C@@H]2O)[C@H](O)[C@H](O)[C@H]1O [Quercétine-3-rutinoside],1 (active),0 (inactive),0 (inactive),0 (inactive),0 (inactive),0 (inactive),0 (inactive),0 (inactive),0 (inactive),0 (inactive),0 (inactive),0 (inactive),0 (inactive),0 (inactive),0 (inactive),9,,,,
NCC(=O)Nc1ccc(-n2nc(C(F)(F)F)cc2-c2ccc3c(ccc4ccccc43)c2)cc1,1 (active),1 (active),1 (active),1 (active),1 (active),1 (active),1 (active),1 (active),1 (active),1 (active),1 (active),1 (active),1 (active),1 (active),1 (active),1,1,1,1,1
COc1nc(N)nc2c1ncn2[C@@H]1O[C@H](CO)[C@@H](O)[C@@H]1O [Nelarabine],1 (active),0 (inactive),0 (inactive),0 (inactive),0 (inactive),0 (inactive),0 (inactive),0 (inactive),0 (inactive),0 (inactive),0 (inactive),0 (inactive),0 (inactive),0 (inactive),0 (inactive),9,,,,
COc1ccc2c(c1)N(C(C)=O)[C@H]1[C@@H]3CO[C@H](C)[C@@H]4CN5CC[C@]21[C@@H]5C[C@H]34 [Strychnospermine],0 (inactive),0 (inactive),0 (inactive),0 (inactive),0 (inactive),0 (inactive),0 (inactive),0 (inactive),0 (inactive),0 (inactive),0 (inactive),0 (inactive),0 (inactive),0 (inactive),0 (inactive),,,,,
CCc1nn(CCCN2CCN(c3cccc(Cl)c3)CC2)c(=O)n1CCOc1ccccc1 [nefazodone],0 (inactive),0 (inactive),0 (inactive),0 (inactive),0 (inactive),0 (inactive),0 (inactive),0 (inactive),0 (inactive),0 (inactive),0 (inactive),0 (inactive),0 (inactive),0 (inactive),0 (inactive),,,,,
Nc1cccc(-c2cc3c(Oc4cccc(O)c4)ncnc3[nH]2)c1,1 (active),1 (active),1 (active),1 (active),1 (active),1 (active),1 (active),1 (active),1 (active),1 (active),1 (active),1 (active),1 (active),1 (active),1 (active),1,1,9,1,1
NC(=O)c1ccc(N(C(N)=O)c2c(F)cccc2F)nc1-c1ccc(F)cc1F,1 (active),0 (inactive),0 (inactive),0 (inactive),0 (inactive),0 (inactive),0 (inactive),0 (inactive),0 (inactive),0 (inactive),0 (inactive),0 (inactive),0 (inactive),0 (inactive),0 (inactive),9,,,,
CN1C(=O)CC(C)(c2ccccc2)C1=O (centres undefined) [methsuximide],0 (inactive),0 (inactive),0 (inactive),0 (inactive),0 (inactive),0 (inactive),0 (inactive),0 (inactive),0 (inactive),0 (inactive),0 (inactive),0 (inactive),0 (inactive),0 (inactive),0 (inactive),,,,,
COc1c(OC2OC(CO)[C@@H](O)[C@H](O)[C@H]2O)cc2c(c1OC)-c1ccc(OC)c(=O)cc1[C@@H](NC(C)=O)CC2 (some centres undefined) [Colchicoside],0 (inactive),0 (inactive),0 (inactive),0 (inactive),0 (inactive),0 (inactive),0 (inactive),0 (inactive),0 (inactive),0 (inactive),0 (inactive),0 (inactive),0 (inactive),0 (inactive),0 (inactive),,,,,
C[C@@H]1C[C@H]2[C@@H]3C[C@H](F)C4=CC(=O)C=C[C@]4(C)[C@@]3(F)[C@@H](O)C[C@]2(C)[C@@]1(O)C(=O)COC(=O)C(C)(C)C [flumethasone pivalate],1 (active),1 (active),1 (active),1 (active),1 (active),0 (inactive),0 (inactive),0 (inactive),0 (inactive),0 (inactive),0 (inactive),0 (inactive),0 (inactive),0 (inactive),0 (inactive),≤ 0.3,≤ 0.3,≤ 0.3,≤ 0.3,≤ 0.3
